Data on 31 compounds can be found in PubChem BioAssay (EPA / NIEHS).

Several values for one entry are separate records, joined by “and”; a condition that tells them apart may be missing. Identical values can stand only once. Where a structure was tested more than once in an assay, its records may differ in their call. Activity calls are given as the source filed them. The calls were made as follows, unless noted: active = hit-call score of the fitted dose curve at least 0.9, where 1 is the maximum; inactive = score below 0.9.

Read-out in assay [1]: Monocyte Chemoattractant Protein-1 (MCP1), CCL2 (gene 6347)
Kind of assay: BSK_SAg_MCP1: BioMAP Diversity Plus: SAg Assay for Monocyte Chemoattractant Protein-1 (MCP1) Biomarker Activity (AID 2283090). The note with it: primary human HUVEC with PBMC; actives raise or lower the signal. An outline of the steps: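 Values derive from bidirectional fitting of ELISA-measured MCP1 against DMSO controls. Readings were taken 24 h after dosing human vascular endothelial cells co-cultured with peripheral blood mononuclear cells under superantigen stimulation.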

Read-out in assay [2]: E-selectin (Homo sapiens) (UniProt P16581)
Kind of assay: BSK_SAg_Eselectin: BioMAP Diversity Plus: SAg Assay for Eselectin Biomarker Activity (AID 2283091). The note with it: primary human HUVEC with PBMC; actives raise or lower the signal. An outline of the steps:
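Human umbilical vein endothelial cells co-cultured with peripheral blood mononuclear cells, SAg system. E-selectin is measured by ELISA 24 h after dosing and fitted bidirectionally against DMSO. Cytotoxicity is checked by SRB staining of parallel cultures.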

Read-out in assay [3]: Monokine induced gamma interferon (MIG), CXCL9 (gene 4283)
Kind of assay: BSK_SAg_MIG: BioMAP Diversity Plus: SAg Assay for Monokine induced gamma interferon (MIG) Biomarker Activity (AID 2283092). The settings on record: primary human HUVEC with PBMC; actives raise or lower the signal. An outline of the steps: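 Endothelial cells and PBMC were co-cultured, exposed to test chemicals, and sampled 24 h later. MIG was measured by ELISA, and responses were fitted in both directions relative to DMSO.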

A short description of assay [4]: BSK_SAg_PBMCCytotoxicity: PBMC Cytotoxicity Assessment in the BioMAP Diversity Plus: SAg Assay (AID 2283093).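 Also: PBMC viability measured as Alamar Blue reduction fluorescence at 546/580 nm; fitted both ways against DMSO so a hit may be loss or gain of signal.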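 As to AC50: PBMC superantigen activated with SEB plus TSST-1 one hour after compound addition.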 The note with it: primary human HUVEC with PBMC. An outline of the steps: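 Alamar Blue reduction (6 h, ex/em 546/580 nm) read after 90 h culture of PBMC pre-dosed 1 h then stimulated with SEB plus TSST-1, 20 ng/mL each. Gain or loss of signal fitted relative to DMSO.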

Assay [5] is described as follows: BSK_SAg_Proliferation: Cell Proliferation Assessment in the BioMAP Diversity Plus: SAg Assay (AID 2283095).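 Also: relative cell number as total protein by SRB absorbance in sub-confluent culture.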 The note with it: primary human HUVEC with PBMC. An outline of the steps:
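Relative cell number in the endothelial cell/PBMC co-culture was quantified at 96 h by SRB staining (0.1% SRB, 10% TCA fixation, read at 560 nm). Curves were fitted in both directions relative to DMSO baseline.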

The nature of assay [6]: BSK_SAg_SRB: Viability Assessment in the BioMAP Diversity Plus: SAg Assay (AID 2283096).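 Also: cells read one day after compound addition; hits may be either gain or loss of signal compared with DMSO.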 The settings on record: primary human HUVEC with PBMC. An outline of the steps:
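SRB absorbance at 560 nm served as the viability read-out. Cells (HUVEC plus peripheral blood mononuclear cells) were TCA-fixed and stained 24 h post-dosing; activity fitted in both directions against DMSO controls.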

Read-out in assay [7]: Interleukin-8 (IL8), CXCL8 (gene 3576)
Kind of assay: BSK_SAg_IL8: BioMAP Diversity Plus: SAg Assay for Interleukin-8 (IL8) Biomarker Activity (AID 2283094). The note with it: primary human HUVEC with PBMC; actives raise or lower the signal. An outline of the steps:
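ELISA readout of IL-8 from a superantigen-activated endothelial/PBMC primary human co-culture, taken 24 h post-dosing and fitted in both directions against DMSO; parallel SRB total-protein staining flags overt cytotoxicity.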

Assay [8] addresses human CYP2D6, CYP2D6 (gene 1565) (UniProt P10635). In words: NVS_ADME_hCYP2D6: NovaScreen (NVS) CYP450-related Enzyme Activity (ADME) Assay for human CYP2D6 (AID 2283107; active = hit-call score of the fitted dose curve at least 0.9, where 1 is the maximum). An outline of the steps: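 Cell-free assay using recombinant human CYP2D6 expressed in insect cells, with a fluorogenic substrate read after 1 h. Primary screen in duplicate at 10 uM; actives followed up in concentration series. Loss of signal fitted relative to acetonitrile.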

E-selectin (Homo sapiens), sequence (P16581 whole entry, looked up): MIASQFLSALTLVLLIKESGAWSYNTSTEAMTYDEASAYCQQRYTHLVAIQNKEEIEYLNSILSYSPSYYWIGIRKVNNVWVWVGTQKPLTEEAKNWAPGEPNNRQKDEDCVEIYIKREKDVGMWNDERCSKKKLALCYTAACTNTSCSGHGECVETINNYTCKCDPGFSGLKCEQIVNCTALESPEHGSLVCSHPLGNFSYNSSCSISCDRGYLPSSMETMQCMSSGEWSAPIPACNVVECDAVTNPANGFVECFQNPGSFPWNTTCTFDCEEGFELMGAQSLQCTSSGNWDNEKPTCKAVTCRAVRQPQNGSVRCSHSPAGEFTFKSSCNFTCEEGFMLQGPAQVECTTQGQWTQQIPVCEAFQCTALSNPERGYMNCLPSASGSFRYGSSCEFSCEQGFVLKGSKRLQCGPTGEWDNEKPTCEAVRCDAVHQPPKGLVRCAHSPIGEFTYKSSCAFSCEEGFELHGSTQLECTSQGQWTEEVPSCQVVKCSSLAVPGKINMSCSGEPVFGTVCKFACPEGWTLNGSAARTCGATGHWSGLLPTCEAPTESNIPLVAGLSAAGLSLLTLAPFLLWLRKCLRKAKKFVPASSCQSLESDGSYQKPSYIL
human CYP2D6, CYP2D6 (gene 1565), sequence (P10635 whole entry, looked up): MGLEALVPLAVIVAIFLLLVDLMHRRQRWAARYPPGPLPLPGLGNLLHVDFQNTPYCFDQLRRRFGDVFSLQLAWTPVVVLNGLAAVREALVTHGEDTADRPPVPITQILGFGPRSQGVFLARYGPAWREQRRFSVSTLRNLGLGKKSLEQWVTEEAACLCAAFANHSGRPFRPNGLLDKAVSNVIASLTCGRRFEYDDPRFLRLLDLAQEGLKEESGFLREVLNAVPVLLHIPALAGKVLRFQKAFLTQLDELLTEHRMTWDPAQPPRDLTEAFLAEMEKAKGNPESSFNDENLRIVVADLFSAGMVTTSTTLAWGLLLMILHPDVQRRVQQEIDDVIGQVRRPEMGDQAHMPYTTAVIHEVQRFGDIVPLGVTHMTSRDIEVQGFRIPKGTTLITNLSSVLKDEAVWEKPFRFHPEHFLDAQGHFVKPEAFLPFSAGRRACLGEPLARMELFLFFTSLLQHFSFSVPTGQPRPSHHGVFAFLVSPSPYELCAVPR

Take `OCCCCC(F)(F)C(F)(F)C(F)(F)C(F)(F)F`: the result in assay [1], in assay [2], in assay [3], in assay [4], in assay [5] and in assay [6] was inactive.
On to `CCOC(=O)CC(=O)C(F)(F)C(F)(F)F`, for which the outcome in assay [1], in assay [2], in assay [3], in assay [4], in assay [5] and in assay [6] was inactive.
In the case of `NC(=O)C(F)(F)C(F)(F)C(F)(F)C(F)F`, the result in assay [1], in assay [2], in assay [4], in assay [7], in assay [5] and in assay [6] was inactive.
Regarding `OCC(O)CC(F)(F)C(F)(F)C(F)(F)C(F)(F)C(F)(F)C(F)(F)C(F)(F)C(F)(F)F` (stereo not given), the result in assay [1], in assay [2], in assay [3], in assay [4], in assay [7] and in assay [5] was inactive. Moreover, the result in assay [6] was inactive.
With `FC(F)(F)C(F)(F)C(F)(F)C(F)(F)C(F)(F)C(F)(F)C(F)(F)CCI`, the outcome in assay [1], in assay [2], in assay [3], in assay [4], in assay [7] and in assay [5] was inactive. Also, the result in assay [6] was inactive.
Take `O=C(O)C(F)(F)C(F)(F)C(F)(F)C(=O)O`: the result in assay [1], in assay [2], in assay [4], in assay [7], in assay [5] and in assay [6] was inactive.
Take `FC(F)(F)C(F)(F)C(F)(F)CC1CO1` (stereo not given): the outcome in assay [1], in assay [2], in assay [3], in assay [4], in assay [7] and in assay [5] was inactive. In assay [6], the outcome was inactive.
With `O=S(=O)(OCC(F)(F)F)C(F)(F)C(F)(F)C(F)(F)C(F)(F)F`, the result in assay [1], in assay [2], in assay [3], in assay [4], in assay [5] and in assay [6] was inactive.
Regarding `O=C(O)C(F)(F)C(F)(F)C(F)(F)OC(F)(F)F`, the outcome in assay [1], in assay [2], in assay [3], in assay [4], in assay [7] and in assay [5] was inactive. Besides, the result in assay [6] was inactive.
With `O=S(=O)(Cl)C(F)(F)C(F)(F)C(F)(F)C(F)(F)C(F)(F)C(F)(F)C(F)(F)C(F)(F)F`, the outcome in assay [1], in assay [2], in assay [3], in assay [4] and in assay [5] was inactive. Further, the AC50 in assay [2] is 37.5 µM (active); in assay [6], 43.2 µM (active) and 55.5 µM (active).
As for `CO[Si](C)(CCC(F)(F)C(F)(F)C(F)(F)C(F)(F)C(F)(F)C(F)(F)F)OC`, the outcome in assay [1], in assay [2], in assay [3], in assay [4], in assay [5] and in assay [6] was inactive.
Consider `NC(O)(C(F)(F)F)C(F)(F)F`, for which the outcome in assay [1], in assay [2], in assay [3], in assay [4], in assay [5] and in assay [6] was inactive.
In the case of `O=C(O)C(F)(F)C(F)(F)C(F)(F)C(F)(F)C(F)(F)C(F)(F)C(F)F`, the result in assay [1], in assay [2], in assay [3], in assay [4], in assay [5] and in assay [6] was inactive.
With `Nc1cc([N+](=O)[O-])cc(Cl)c1O`, the outcome in assay [1], in assay [2], in assay [4], in assay [7], in assay [5] and in assay [6] was inactive.
Consider `O=C=NCc1cccc(CN=C=O)c1`, for which the result in assay [1], in assay [2], in assay [3], in assay [4], in assay [5] and in assay [6] was inactive.
For `O=C1C=CC(=O)N1c1ccc(Cc2ccc(N3C(=O)C=CC3=O)cc2)cc1`, the AC50 in assay [1] was 6.98 µM (active); in assay [2], 6.88 µM (active); in assay [3], 13 µM (active); in assay [4] it was 7.25 µM (active); in assay [7], 4.35 µM (active); in assay [5], 3.92 µM (active). The AC50 in assay [6] was 20 µM (active).
As to `CN(C(=O)C(F)(F)C(F)(F)C(F)(F)F)[Si](C)(C)C`, the outcome in assay [1], in assay [2], in assay [3], in assay [4], in assay [7] and in assay [5] was inactive. The outcome in assay [6] was inactive.
Regarding `OCC(F)(F)C(F)(F)C(F)(F)C(F)(F)C(F)(F)C(F)(F)C(F)(F)C(F)(F)CO`, the result in assay [1], in assay [2], in assay [7], in assay [5] and in assay [6] was inactive. Moreover, the AC50 in assay [4] was 43.8 µM (active) and 50.7 µM (active); in assay [5], 45.5 µM (active).
Take `CC(C)CCCC(C)CCO` (stereo not given): the result in assay [1], in assay [3], in assay [7] and in assay [6] was inactive. The AC50 in assay [2] was 20 µM (active); in assay [4], 30.6 µM (active); in assay [5], 20 µM (active).
As to `C=C(C)C(=O)OCC(F)(F)C(F)(F)C(F)(F)C(F)F`, the outcome in assay [1], in assay [2], in assay [3], in assay [4], in assay [7] and in assay [5] was inactive. Also, the outcome in assay [6] was inactive.
As to `O=C(F)C1(F)C(F)(F)C(F)(F)C(F)(F)C(F)(F)C1(F)F`, the result in assay [1], in assay [2], in assay [3], in assay [4], in assay [5] and in assay [6] was inactive.
Turning to `O=C1c2c(O)ccc(Nc3ccc(CCO)cc3)c2C(=O)c2c([N+](=O)[O-])ccc(O)c21`, the outcome in assay [1], in assay [2] and in assay [6] was inactive. The AC50 is 33.7 µM (active) in assay [3], 9.47 µM (active) in assay [4], 20 µM (active) in assay [5] and 5 µM (active) in assay [8].
`NCC(F)(F)C(F)(F)C(F)(F)C(F)(F)C(F)(F)C(F)(F)F`: the result in assay [1], in assay [2], in assay [4], in assay [7], in assay [5] and in assay [6] was inactive.
For `NS(=O)(=O)C(F)(F)C(F)(F)C(F)(F)C(F)(F)C(F)(F)C(F)(F)F`, the outcome in assay [1], in assay [4], in assay [5] and in assay [6] was inactive. Also, the AC50 in assay [2] was 41.7 µM (active) and 21.7 µM (active); in assay [4], 11.8 µM (active); in assay [6], 55.3 µM (active).
On to `C[Si](Cl)(Cl)CCC(F)(F)C(F)(F)C(F)(F)C(F)(F)C(F)(F)C(F)(F)F`, for which the outcome in assay [1], in assay [2], in assay [3], in assay [4], in assay [7] and in assay [5] was inactive. Also, in assay [6], the result was inactive.
As for `NCC(F)(F)C(F)(F)C(F)(F)C(F)(F)C(F)(F)C(F)(F)C(F)(F)C(F)(F)F`, the outcome in assay [1], in assay [2], in assay [3], in assay [4], in assay [7] and in assay [5] was inactive. The outcome in assay [6] was inactive.
With `C=CC(=O)OCC(F)(F)C(F)(F)C(F)(F)C(F)(F)C(F)(F)C(F)(F)C(F)(F)C(F)F`, the outcome in assay [1], in assay [2] and in assay [6] was inactive. Moreover, the AC50 was 30 µM (active) in assay [2]; 26.8 µM (active) and 16.6 µM (active) in assay [4]; 36.8 µM (active) and 27.1 µM (active) in assay [5].
For the compound `O=S(=O)(O)CCC(F)(F)C(F)(F)C(F)(F)C(F)(F)C(F)(F)C(F)(F)C(F)(F)C(F)(F)F`, the outcome in assay [1], in assay [2], in assay [3], in assay [4], in assay [5] and in assay [6] was inactive.
As to `Cc1ccc(S(=O)(=O)C(I)I)cc1`, the AC50 in assay [1] is 3.7 µM (active); in assay [2], 5.14 µM (active); in assay [4] it was 1.43 µM (active); in assay [7], 4.27 µM (active); in assay [5], 0.866 µM (active); in assay [6], 5.34 µM (active).
Consider `Cc1ccc(O)c(-n2nc3ccccc3n2)c1`, for which the outcome in assay [1], in assay [2], in assay [4], in assay [7], in assay [5] and in assay [6] was inactive.
Turning to `NC(=O)C(F)(F)C(F)(F)C(F)(F)F`, the outcome in assay [1], in assay [2], in assay [3], in assay [4], in assay [5] and in assay [6] was inactive.

The term AC50 denotes the midpoint of the concentration-response curve, whichever way the signal moves.
